Screens deposited in PubChem BioAssay by National Center for Advancing Translational Sciences (NCATS).
TGFb inhibitor = blocks TGF-b signaling; HepG2 CAGA-GFP TGF-b/SMAD3 reporter, GFP fluorescence, 18 h; TGF-beta stimulated, 500 pg/mL final; Potency, µM (doses to about 46.1 µM), without a hit: at the highest dose activity, negative = inhibition, hits mostly inhibitors; actives 1.2% (n = 410,000); AID 588855; further: on the % scale 0 is the no-effect control and ±100 the full control effect; nearly all actives have a fitted effect of over 65% in size
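Per well, imaged GFP fluorescence of HEPG2 CAGA-GFP cells gives the signal; cells get compound, then TGF-beta (500 pg/mL final), 18 h at 37 degrees C; %Activity versus -TGF-beta and +DMSO controls.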
Nrf2 block = blocks Nrf2 signaling; AID 504444; A549 ARE-Fluc reporter, luciferase luminescence, 18-24 h; Potency, µM (highest dose often 46 µM), inactives show top-dose activity change, negative = inhibition, hits mostly inhibitors; actives 2.1% (n = 360,000); further: on the % scale 0 is the no-effect control and ±100 the full control effect; nearly all actives have a fitted effect of over 60% in size
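A549 ARE_Fluc cells (5000/well, 5% FBS OPTI-MEM) pre-incubated 2 h, then treated with compounds 18-24 h at 37C/5% CO2 in concentration-response. CellTiter-Fluor viability read first; BugLite luciferase luminescence after 15 min at room temperature gives Nrf2 activity.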
ATXN2 expr inh = ATXN2 expression inhibition | HEK-293 ATXN2-luciferase reporter, luminescence, 24 h | Potency, µM (doses to about 57 µM), for the others: at the highest dose activity change, negative = inhibition, hits mostly inhibitors | actives 0.72% (n = 360,000); further: on the % scale 0 is the no-effect control and ±100 the full control effect; nearly all actives have a fitted effect of over 55% in size
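ATXN2-luciferase reporter cells (luciferase flanked by upstream and downstream ATXN2 gene portions) were treated 24 h at 37 °C with compounds at up to 57 uM. SteadyGlo luminescence gave expression; GF-AFC fluorescence gave viability.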
A549 tox-1 = kills or reduces viability of A549 cells in Nrf2 counter-screen | A549 ARE-Fluc cells, CellTiter-Fluor viability, 18-24 h | Potency, µM (series often up to 46 µM), for the others: at the top dose activity change, negative = cytotoxicity, most hits filed as inhibitors | actives 0.16% (n = 390,000) | AID 504648; further: on the % scale 0 is the no-effect control and ±100 the full control effect
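A549 ARE_Fluc cells in 5% FBS OPTI-MEM were exposed to compounds in concentration-response for 18-24 h at 37 deg C. Viability was read by CellTiter-Fluor fluorescence (Ex 405/Em 525) after 30 min, before the luciferase read.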
ATXN viability = viability counter-screen for ATXN expression inhibitors; actives 0.49% (n = 400,000); AID 651635; Potency, µM (series often up to 56.7 µM), most hits filed as cytotoxic; S2 cells (HEK-293 line with an ATXN2-luciferase reporter) viability, CellTiter-Fluor protease fluorescence, 24 h; further: nearly all actives have a fitted effect of over 40% in size
HepG2 viability = kills HepG2 cells in TGF-b inhibitor counter-screen | AID 588856 | actives 0.76% (n = 410,000) | HepG2 CAGA-GFP viability, ATP luminescence, 18 h | Potency, µM (series often up to 46.1 µM), inactives show at the top dose activity change, negative = cytotoxicity, hits mostly cytotoxic
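HepG2 CAGA-GFP cells (1000/well, DMEM with 1% FBS) received compound, then TGF-beta at 500 pg/mL final, and were incubated 18 hours at 37 degrees C. Viability was read by CellTiter-Glo luminescence. Media-only wells were set as complete cell-killing and DMSO as no toxicity.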
FLuc enzyme inh = counter-screen for Nrf2 inhibitors: firefly luciferase enzyme inhibition; shares compounds with Nrf2 block; purified firefly luciferase, luminescence inhibition; Potency, µM (titrated, usually from 57.5 µM), inactives show at the highest dose activity change, negative = inhibition, hits mostly inhibitors; actives 4% (n = 1,400); AID 720522; further: on the % scale 0 is the no-effect control and ±100 the full control effect; nearly all actives have a fitted effect of over 65% in size
Target sequence (P08659 whole entry, looked up): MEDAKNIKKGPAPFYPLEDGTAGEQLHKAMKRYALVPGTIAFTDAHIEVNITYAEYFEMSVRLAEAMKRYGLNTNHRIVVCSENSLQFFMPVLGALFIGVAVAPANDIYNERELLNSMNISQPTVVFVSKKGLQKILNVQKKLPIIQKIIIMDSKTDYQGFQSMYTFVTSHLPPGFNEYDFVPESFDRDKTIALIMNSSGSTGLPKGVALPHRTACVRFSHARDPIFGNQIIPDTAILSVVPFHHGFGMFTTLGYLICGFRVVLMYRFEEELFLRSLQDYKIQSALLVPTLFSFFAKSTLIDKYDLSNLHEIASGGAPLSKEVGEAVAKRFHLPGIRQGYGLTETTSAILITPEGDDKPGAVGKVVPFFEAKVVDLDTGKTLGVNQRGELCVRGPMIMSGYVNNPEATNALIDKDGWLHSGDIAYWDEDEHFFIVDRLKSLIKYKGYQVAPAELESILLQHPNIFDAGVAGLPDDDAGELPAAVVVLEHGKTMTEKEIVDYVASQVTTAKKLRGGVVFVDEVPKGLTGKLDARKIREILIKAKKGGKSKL
A549 tox-2 = A549 cytotoxicity, Nrf2 inhibitor counterscreen; shares compounds with Nrf2 block; A549 ARE-Fluc cells, cytotoxicity counterscreen; Potency, µM (series often up to 46.1 µM), for inactives: at the highest dose activity change, negative = cytotoxicity, hits mostly inhibitors; actives 2% (n = 1,400);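 further: cells exposed to compounds for 18 to 24 hours; on the % scale 0 is the no-effect control and ±100 the full control effect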
ARE-Fluc inh = confirmation of Nrf2 inhibitors in A549 ARE reporter cells. shares compounds with Nrf2 block. A549 ARE-firefly luciferase reporter, luminescence. Potency, µM (highest dose often 46.1 µM), for the others: at the top dose activity change, negative = inhibition, usual class: inhibitors. actives 74% (n = 1,400). AID 720524; further: on the % scale 0 is the no-effect control and ±100 the full control effect; nearly all actives have a fitted effect of over 65% in size
* hit, by the source's call; i = inactive; ? = inconclusive; / = no result given; ! = not active in a repeat; [ ] = dose if it differs, or a comment. Sampled rows, rich in hits. Any-hit rate of the full collection: about 3.8%. The call rests on the fitted dose curve; in most records, active means well fitted curve in the direction sought with a large enough effect; inconclusive means small, poorly fitted or top-dose-only effect, or another doubt; inactive means no such curve, though single readings can be large; an effect the other way counts as inactive or inconclusive. Potency means the concentration at half of the fitted maximal effect.

SMILES | TGFb inhibitor | Nrf2 block | ATXN2 expr inh | A549 tox-1 | ATXN viability | HepG2 viability | FLuc enzyme inh | A549 tox-2 | ARE-Fluc inh
CN(c1ccc(C(=O)N2CCN(Cc3ccc4c(c3)OCO4)CC2)cc1)S(=O)(=O)c1ccccc1 | -12.8% | 6.51µM* | -16.8% | 2.6% | ? | -4.2% | 2.2% | 0.8% | 9.2µM*
NC(=S)N/N=C/c1ncc(C(F)(F)F)cc1Cl | 4.47µM* | 4.11µM* | 7.94µM* | ? | 14.1µM* | -53.0% | -1.5% | ? | 5.17µM*
Cc1cccc(-c2noc(CCC(=O)NCc3ccco3)n2)c1 | 19.4% | / | 1.1% | 2.1% | i | -11.4% | / | / | /
O=C(Oc1c(CN2CCOCC2)cc(Cl)c2cccnc12)c1ccccc1F | ? | -9.7% | ? | -10.5% | / | -52.5% | / | / | /
Cn1nccc1C(=O)Nc1cc(Cl)ccc1Cl | 7.6% | 2.91µM* | / | 1.3% | i | -3.1% | -14.9% | -1.0% | 5.8µM*
COc1ccc2[nH]c(=O)c(CN(Cc3cccs3)C(=S)Nc3cccc(C)c3)cc2c1 | -32.1% | 2.06µM* | -6.6% | 0.2% | i | -3.2% | -0.3% | -10.0% | ?
CC(=O)OCC(=O)[C@@]1(O)CC[C@H]2[C@@H]3CCC4=CC(=O)C=C[C@]4(C)[C@H]3[C@@H](O)C[C@@]21C | 30.3% | 0.0517µM* | -10.8% | -8.0% | i | 5.7% | 0.1% | -6.3% | 0.0411µM*
Cc1ccc(S(=O)(=O)N(C)c2ccc(C(=O)N3CCN(Cc4ccc5c(c4)OCO5)CC3)cc2)cc1 | ? | ? | ? | -19.5% | i | -4.8% | / | / | /
CCOc1cc(/C=N\NC(=O)c2ccc(NC(=O)C(C)(C)C)cc2)ccc1OC(=O)c1cccc(C)c1 | 19.3% | 5.17µM* | -34.7% | -3.0% | ? | -1.6% | -0.1% | -2.6% | 14.6µM*
CCc1ccc(S(=O)(=O)N(C(=O)c2ccncc2)c2ccc3oc(C)c(C(=O)OC)c3c2)cc1 | ? | 6.51µM* | / | -12.9% | / | -62.1% | -8.3% | -12.7% | 10.3µM*
COC(=O)C1=C(O)C(C(=O)OC)C(c2ccc(C)cc2)C(C#N)(C#N)C1c1ccc(C)cc1 (centres undefined) | -7.4% | 2.91µM* | -35.8% | / | i | -2.4% | 3.2% | ? | 14.6µM*
CCCC[C@@H]1CCCO[C@@](C(=O)NCc2ccc(S(C)(=O)=O)cc2)(C(F)(F)F)C1 | ? | -15.0% | / | -1.7% | / | -26.5% | / | / | /
CCN(CC)S(=O)(=O)c1ccc(NC(=O)c2ccc(CN3CCOCC3)cc2)cc1 | ? | 3.66µM* | ? | -4.2% | i | -23.3% | 1.3% | -7.1% | 3.66µM*
CCC(NC(=O)c1cc(COc2ccc(C)nc2)on1)c1ccc(C)cc1 (centres undefined) | -18.7% | 8.2µM* | -15.6% | -22.1% | i | -12.7% | -0.5% | 5.3% | ?
Cc1ccc(C)c(NC(=O)Cn2cc(C(=O)C3CCCCC3)c3ccccc32)c1 | -23.5% | -16.1% | 0.9% | -8.9% | i | -19.0% | / | / | /
COc1cc(C(=O)N2CCN(c3ccc(Nc4ccccc4)nn3)CC2)cc(OC)c1OC | -23.0% | / | / | 0.0% | / | -18.7% | / | / | /
CN(Cc1ccccc1)C1=CC(=[N+]2CCCC2)CC(C)(C)C1 | ? | 4.61µM* | ? | 1.4% | i | -10.9% | -18.7% | ? | 18.4µM*
NC(=O)c1c(NC(=O)c2ccc([N+](=O)[O-])o2)sc2c1CCCC2 | ? | -2.4% | -15.1% | 2.1% | i | -25.5% | / | / | /
Cc1cc2[nH]c3c(c[n+](C)c4ccccc34)c2cc1C | ? | 5.8µM* | ? | ? | / | 10µM* | 1.2% | 6.8% | 7.31µM*
CC(C)Nc1ncnc2ccc(Br)cc12 | -6.7% | 10.3µM* | 5.4% | -8.1% | i | -29.3% | / | / | /
Cc1cc(NC(=O)CSc2nc3c(sc4ccccc43)c(=O)n2CCCN2CCOCC2)n[nH]1 | -16.1% | 7.31µM* | 1.41µM* | ? | ? | -51.4% | 2.1% | ? | 10.3µM*
COc1cccc(N(C(=O)c2cnccn2)C(C(=O)NC2CCCCC2)c2ccc(Cl)cc2)c1 (centres undefined) | -12.9% | -14.2% | 2.2% | -20.6% | i | -26.3% | / | / | /
CN1/C(=C/c2cc[n+](C)c3ccccc23)C=Cc2ccccc21 | ? | 1.16µM* | 3.77µM* | 20.6µM* | ? | -16.7% | ? | ? | 6.51µM*
O=c1c2c(nc3c(-c4cccc5ccccc45)c[nH]n13)CCC2 | -6.4% | -18.1% | -15.6% | 5.1% | i | -50.2% | / | / | /
CN1C(=O)/C(=C/c2ccc(O)c([N+](=O)[O-])c2)NC1=S | -0.6% | -10.8% | -10.6% | -15.1% | 25.1µM* | -2.3% | / | / | /
SMILES | TGFb inhibitor | Nrf2 block | ATXN2 expr inh | A549 tox-1 | ATXN viability | HepG2 viability | FLuc enzyme inh | A549 tox-2 | ARE-Fluc inh
C=CCn1c(SCc2c(C)noc2C)nc2sc3c(c2c1=O)CCCC3 | 6.7% | 9.2µM* | -30.9% | ? | i | -18.5% | -1.0% | -14.5% | ?
O=C(c1ccc(N2CCN(C(=O)c3ccccc3Br)CC2)cc1)c1cccc(F)c1 | 0.0% | 20.6µM* | ? | -22.4% | i | -7.8% | / | / | /
Cc1ccc(CN2CC(C(=O)Nc3nc(C)cs3)CC2=O)cc1 (centres undefined) | 1.6% | / | / | / | i | 3.5% | / | / | /
c1ccc(CCNc2nc3ccccc3n3nnnc23)cc1 | 27.1% | -14.5% | 15.4% | -0.5% | i | 5.5% | / | / | /
Cc1cc(Oc2ccccc2)nc(-c2ccccc2)n1 | 0.0% | / | 14.3% | 12.2% | i | 0.2% | / | / | /
COc1ccc2c(c1)-c1nc(-n3ncc(C(=O)NC(C)(C)CO)c3C3CC3)ncc1CC2 | / | / | / | / | i | / | / | / | /
COc1ccc(OC)c(NC(=O)CSc2ncnc3c2cnn3-c2ccccc2Cl)c1 | -33.1% | 4.61µM* | -32.1% | ? | i | 2.8% | -0.3% | -15.0% | /
Cn1c(-c2ccccc2)c[n+]2c1-c1ccccc1C2 | -5.6% | ? | / | 7.1% | i | -7.2% | -10.0% | -8.9% | 1.64µM*
